Measured values taken from the antibiotic and cytotoxicity screens of Wong et al. (2023).
The whole screen tested about 39,000 compounds, of which about 3,300 (8.5%) were called active. For the sample, actives were picked, then their nearest neighbours and some compounds at random.

Each compound was assayed on HepG2 (assay: cytotoxicity call (relative viability < 0.9)). Conditions: 10 µM.
`Cc1noc(C)c1S(=O)(=O)Nc1ccc2c(c1)C(=O)N([C@H](C)CO)C[C@H](C)[C@@H](CN(C)C)OCCCC[C@H](C)O2` was tested, and the cytotoxicity call was “inactive”.
For `COC(=O)c1cc(-c2ccccc2)c(=O)n2c1N(C)[C@@]1(COCc3ccc(OC)cc3)Oc3ccccc3[C@@H]2[C@H]1CO[Si](C)(C)C(C)(C)C`, the cytotoxicity call was “inactive”.
For `C[C@@H]1CN([C@H](C)CO)C(=O)c2cc(NC(=O)Nc3ccc4c(c3)OCO4)ccc2O[C@@H](C)CCCCO[C@H]1CN(C)Cc1ccc(C(F)(F)F)cc1`, the cytotoxicity call was “active”.
With `COc1ccc(CN(C)C[C@H]2OCCCC[C@@H](C)Oc3ccc(NC(=O)c4ccncc4)cc3C(=O)N([C@H](C)CO)C[C@@H]2C)cc1` the cytotoxicity call was “inactive”.
`C[C@@H]1CCCCO[C@@H](CN(C)S(=O)(=O)c2ccccc2)[C@@H](C)CN([C@@H](C)CO)C(=O)c2cc(NS(=O)(=O)c3cn(C)cn3)ccc2O1` was tested, and the cytotoxicity call was “inactive”.
In the case of `C[C@@H]1CCCCO[C@@H](CN(C)CC2CC2)[C@H](C)CN([C@@H](C)CO)C(=O)c2cc(NC(=O)CCC(F)(F)F)ccc2O1`, the cytotoxicity call is reported as “inactive”.
For `Cn1c(=O)c2c(nc(N3CCNCC3)n2CC(=O)c2ccc(Cl)cc2)n(C)c1=O`, the cytotoxicity call was “inactive”.
With `C[C@H]1CN([C@@H](C)CO)C(=O)c2cccc(NC(=O)c3nc4ccccc4s3)c2O[C@@H]1CN(C)CC1CCCCC1` the cytotoxicity call was “inactive”.
`Nc1nnc([C@H]2CCCO2)o1` was tested, and the cytotoxicity call was “inactive”.
In the case of `C[C@@H]1CN([C@@H](C)CO)C(=O)Cc2cc(NC(=O)Cc3cn(C)c4ccccc34)ccc2O[C@H]1CN(C)Cc1ccc(C(F)(F)F)cc1`, the cytotoxicity call is reported as “active”.
`C[C@H](CO)N1C[C@H](C)[C@H](CN(C)S(=O)(=O)c2ccc(Cl)cc2)Oc2ccc(NC(=O)C3CC3)cc2CC1=O` was tested, and the cytotoxicity call was “inactive”.
With `OC[C@@H](O)[C@@H](O)CO` the cytotoxicity call was “inactive”.
For `COc1cc2c(cc1OC)CN(C(=O)[C@@H]1[C@H]3C(=O)O[C@H](c4ccccc4)[C@H](c4ccccc4)N3[C@H](c3ccc(OCCO)cc3)[C@@]13C(=O)Nc1ccc(C#CC4(O)CCCCCC4)cc13)CC2`, the cytotoxicity call was “active”.
For `O=C(O)c1cc(O)c(O)c(O)c1`, the cytotoxicity call was “inactive”.
With `O=C(C[C@@H]1CC[C@@H]2[C@H](COC[C@H](O)CN2S(=O)(=O)c2cccc(Cl)c2)O1)NCc1ccc2c(c1)OCO2` the cytotoxicity call was “inactive”.
For `Nc1nc2nc[nH]c2c(=S)[nH]1` [listing 1 of 2 here], the cytotoxicity call was “inactive”.
For `C[C@@H]1CN([C@@H](C)CO)C(=O)c2cccc(NS(=O)(=O)c3ccccc3)c2O[C@@H]1CN(C)S(C)(=O)=O`, the cytotoxicity call was “inactive”.
`COc1ccccc1CNC(=O)C[C@@H]1CC[C@H]2[C@@H](COC[C@H](O)CN2C(=O)Nc2ccc(F)cc2)O1` was tested, and the cytotoxicity call was “inactive”.
With `C[C@H]1CN([C@@H](C)CO)S(=O)(=O)c2ccc(C#CC3(O)CCCC3)cc2O[C@H]1CN(C)C(=O)c1ccncc1` the cytotoxicity call was “inactive”.
In the case of `C[C@@H]1CCCCO[C@H](CN(C)C(=O)Nc2ccccc2)[C@@H](C)CN([C@@H](C)CO)C(=O)c2cc(NS(=O)(=O)c3cccs3)ccc2O1`, the cytotoxicity call is reported as “active”.
For `O=C(C[C@@H]1C[C@@H]2c3cc(NC(=O)C4CCOCC4)ccc3O[C@@H]2[C@@H](CO)O1)NCCN1CCCCC1`, the cytotoxicity call was “inactive”.
In the case of `CC(=O)C1CCC2C3CC=C4CC(O)CCC4(C)C3CCC12C` (stereo not drawn), the cytotoxicity call is reported as “inactive”.
`N=C(N)c1ccc(C(N)=O)cc1` was tested, and the cytotoxicity call was “inactive”.
For `COc1cc2c(cc1OC)CN(C(=O)[C@H]1[C@@H]3C(=O)O[C@@H](c4ccccc4)[C@@H](c4ccccc4)N3[C@@H](c3ccccc3OCCO)[C@]13C(=O)Nc1ccc(C#CC4(O)CCCCCC4)cc13)CC2`, the cytotoxicity call was “inactive”.
`C[C@@H]1CN([C@H](C)CO)S(=O)(=O)c2ccc(C#CC3(O)CCCC3)cc2O[C@H]1CN(C)C(=O)Nc1ccccc1` was tested, and the cytotoxicity call was “inactive”.
With `C[C@H]1CN([C@@H](C)CO)C(=O)c2cc(NC(=O)CCCCCC(=O)Nc3ccccc3N)ccc2O[C@@H]1CN(C)Cc1ccccc1` the cytotoxicity call was “active”.
For `CCC(=O)Nc1ccc2c(c1)C(=O)N(C)C[C@@H](OC)[C@@H](C)CN(C(=O)CN1CCOCC1)[C@@H](C)CO2`, the cytotoxicity call was “inactive”.
In the case of `C[C@@H]1CN([C@H](C)CO)C(=O)c2cc(NC(=O)NC3CCCCC3)ccc2O[C@H]1CN(C)Cc1ccc(Oc2ccccc2)cc1`, the cytotoxicity call is reported as “inactive”.
For `C[C@@H]1CN([C@@H](C)CO)C(=O)c2cccc(NS(=O)(=O)c3ccc(Cl)cc3)c2O[C@H]1CN(C)Cc1ccc(C(=O)Nc2ccccc2N)cc1`, the cytotoxicity call was “inactive”.
For `O=c1cc(-c2ccccc2)oc2cc(O)ccc12`, the cytotoxicity call was “inactive”.
For `C[C@H](CO)N1C[C@H](C)[C@H](CN(C)Cc2ccc(C(F)(F)F)cc2)OCCCC[C@H](C)Oc2ccc(NC(=O)NC3CCCCC3)cc2C1=O`, the cytotoxicity call was “inactive”.
In the case of `C=CC1CN2CCC1CC2C(O)c1ccnc2ccc(OC)cc12` (stereo not drawn), the cytotoxicity call is reported as “inactive”.
For `COc1ccc(S(=O)(=O)Nc2ccc3c(c2)C(=O)N([C@H](C)CO)C[C@@H](C)[C@H](CN(C)CC2CCCCC2)OCCCC[C@@H](C)O3)cc1`, the cytotoxicity call was “inactive”.
`COCCNC(=O)C[C@@H]1CC[C@H]2[C@@H](COC[C@H](O)CN2C(=O)Nc2ccc3c(c2)OCO3)O1` was tested, and the cytotoxicity call was “inactive”.
In the case of `C[C@@H]1CCCCO[C@@H](CN(C)Cc2ccc(C(=O)Nc3ccccc3N)cc2)[C@H](C)CN([C@H](C)CO)C(=O)c2cc(N(C)C)ccc2O1`, the cytotoxicity call is reported as “active”.
In the case of `C[C@H](CO)N1C[C@H](C)[C@@H](CN(C)S(=O)(=O)c2cccs2)OCCCC[C@H](C)Oc2ccc(NC(=O)Nc3ccc(C(F)(F)F)cc3)cc2C1=O`, the cytotoxicity call is reported as “inactive”.
`CN1CCC[C@H](C(=O)O)C1` was tested, and the cytotoxicity call was “inactive”.
For `C[C@@H]1CCCCO[C@H](CN(C)Cc2ccccc2)[C@@H](C)CN([C@H](C)CO)C(=O)c2cc(NC(=O)Nc3ccc(F)cc3)ccc2O1`, the cytotoxicity call was “inactive”.
In the case of `O=C(C[C@H]1C=C[C@@H](NC(=O)CN2CCOCC2)[C@H](CO)O1)NCCc1ccccc1`, the cytotoxicity call is reported as “inactive”.
`COS(=O)(=O)[O-].COc1cc(N)cn[n+]1-c1ccccc1` was tested, and the cytotoxicity call was “active”.
`CC(C)C[C@@H]1NC(=O)[C@@H]2C[C@H](C(=O)NCCCCCNC(=O)CS)[C@H](c3ccc(O)cc3)N2C1=O` was tested, and the cytotoxicity call was “inactive”.
In the case of `COc1ccc(NC(=O)N(C)C[C@H]2Oc3c(NC(=O)CCCCCC(=O)Nc4ccccc4N)cccc3C(=O)N([C@@H](C)CO)C[C@H]2C)cc1`, the cytotoxicity call is reported as “inactive”.
`COc1cccc(C#Cc2cnc3c(c2)C(=O)N([C@H](C)CO)C[C@H](C)[C@H](CN(C)C(=O)C2CCOCC2)O3)c1` was tested, and the cytotoxicity call was “inactive”.
With `COc1ccc(S(=O)(=O)Nc2ccc3c(c2)C(=O)N([C@@H](C)CO)C[C@H](C)[C@@H](CN(C)C(=O)Nc2cccc4ccccc24)OCCCC[C@H](C)O3)cc1` the cytotoxicity call was “inactive”.
In the case of `Cc1ccc(S(=O)(=O)N(C)C[C@H]2Oc3ccc(NS(=O)(=O)c4ccc(F)cc4)cc3CC(=O)N([C@@H](C)CO)C[C@@H]2C)cc1`, the cytotoxicity call is reported as “active”.
In the case of `COc1ccc([Si](C)(C)[C@@H]2[C@@H](CCO)O[C@]3(C(=O)N(Cc4ccc(N5C(=O)c6ccccc6Oc6ccccc65)cc4)c4ccccc43)[C@H]2C)cc1`, the cytotoxicity call is reported as “active”.
In the case of `Cc1noc(C)c1S(=O)(=O)N(C)C[C@H]1OCCCC[C@H](C)Oc2ccc(NC(=O)Nc3ccc(C(F)(F)F)cc3)cc2C(=O)N([C@H](C)CO)C[C@H]1C`, the cytotoxicity call is reported as “inactive”.
With `COc1cccc(-c2cnc3c(c2)C(=O)N([C@H](C)CO)C[C@H](C)[C@H](CN(C)S(=O)(=O)c2cccc(F)c2)O3)c1` the cytotoxicity call was “inactive”.
In the case of `C[C@H](CO)N1C[C@H](C)[C@H](CN(C)S(=O)(=O)c2ccc(F)cc2)OCCCC[C@H](C)Oc2ccc(NS(=O)(=O)c3cn(C)cn3)cc2C1=O`, the cytotoxicity call is reported as “inactive”.
In the case of `O=C(C[C@@H]1CC[C@H]2[C@@H](COC[C@@H](O)CN2S(=O)(=O)c2ccc(F)cc2)O1)N[C@@H]1CCN(Cc2ccccc2)C1`, the cytotoxicity call is reported as “inactive”.
For `C[C@@H]1CCCCO[C@H](CN(C)Cc2ccc(Cl)c(Cl)c2)[C@@H](C)CN([C@@H](C)CO)C(=O)c2cc(NC(=O)Nc3ccc(F)cc3)ccc2O1`, the cytotoxicity call was “active”.
With `C[C@@H]1CN([C@H](C)CO)C(=O)c2c(c3ccccc3n2C)-c2ccccc2CO[C@@H]1CN(C)Cc1ccc(-c2ccccc2)cc1` the cytotoxicity call was “inactive”.
For `Cc1ccc(S(=O)(=O)N(C)C[C@H]2OCCCC[C@H](C)Oc3ccc(NC(=O)C4CCCCC4)cc3C(=O)N([C@H](C)CO)C[C@H]2C)cc1`, the cytotoxicity call was “inactive”.
In the case of `Cc1noc(C)c1S(=O)(=O)Nc1ccc2c(c1)CC(=O)N([C@@H](C)CO)C[C@@H](C)[C@H](CN(C)S(=O)(=O)c1cccs1)O2`, the cytotoxicity call is reported as “inactive”.
With `C[C@@H]1CN([C@@H](C)CO)C(=O)c2cc(NC(=O)CCC(F)(F)F)ccc2O[C@@H]1CN(C)C(=O)Nc1cccc2ccccc12` the cytotoxicity call was “inactive”.
`C[C@@H]1CCCCO[C@H](CN(C)CC2CCCCC2)[C@@H](C)CN([C@H](C)CO)C(=O)c2cc(NC(=O)Nc3ccccc3)ccc2O1` was tested, and the cytotoxicity call was “inactive”.
With `COCCNCc1ccc(-c2cc3nccc(Oc4ccc(NC(=O)C5(C(=O)Nc6ccc(F)cc6)CC5)cc4F)c3s2)nc1` the cytotoxicity call was “active”.
`COc1ccc(S(=O)(=O)Nc2ccc3c(c2)CC(=O)N([C@H](C)CO)C[C@@H](C)[C@H](CN(C)S(=O)(=O)c2ccccc2)O3)cc1` was tested, and the cytotoxicity call was “inactive”.
In the case of `Clc1ccc2nc(Cl)cc(-c3ccccc3)c2c1`, the cytotoxicity call is reported as “inactive”.
With `Cc1ccc(CSc2ncc(C(F)(F)F)cc2Cl)cc1` the cytotoxicity call was “inactive”.
In the case of `CC(=O)N(O)CCC[C@H]1NC(=O)CNC(=O)CNC(=O)CNC(=O)[C@@H](CCCN(O)C(C)=O)NC(=O)[C@@H](CCCN(O)C(C)=O)NC1=O`, the cytotoxicity call is reported as “inactive”.
With `COc1cc(/C=C/C(=O)O[C@H]2CC[C@]34C[C@]35CC[C@]3(C)[C@@H]([C@@H](C)CCC=C(C)C)CC[C@@]3(C)[C@@H]5CC[C@@H]4C2(C)C)ccc1O` the cytotoxicity call was “inactive”.
With `C[C@H](CO)N1C[C@H](C)[C@@H](CN(C)Cc2ccc(Oc3ccccc3)cc2)Oc2c(NC(=O)CCCCCC(=O)Nc3ccccc3N)cccc2C1=O` the cytotoxicity call was “inactive”.
In the case of `O=C(O)Cn1nnc(-c2ccccc2)n1`, the cytotoxicity call is reported as “inactive”.
With `CC(C)CC#Cc1ccc2c(c1)O[C@@H](CN(C)C(=O)C1CCOCC1)[C@@H](C)CN([C@H](C)CO)S2(=O)=O` the cytotoxicity call was “inactive”.
For `COc1ccc(S(=O)(=O)N(C)C[C@H]2Oc3ccc(NS(=O)(=O)c4c(C)noc4C)cc3CC(=O)N([C@H](C)CO)C[C@@H]2C)cc1`, the cytotoxicity call was “inactive”.
With `COc1ccc(S(=O)(=O)N(C)C[C@@H]2OCCCC[C@H](C)Oc3ccc(NC(=O)Nc4c(C)noc4C)cc3C(=O)N([C@H](C)CO)C[C@@H]2C)cc1` the cytotoxicity call was “inactive”.
With `Cc1noc(C)c1S(=O)(=O)Nc1ccc2c(c1)CC(=O)N([C@@H](C)CO)C[C@@H](C)[C@@H](CN(C)Cc1ccncc1)O2` the cytotoxicity call was “inactive”.
For `Nc1nc2nc[nH]c2c(=S)[nH]1` [listing 2 of 2 here], the cytotoxicity call was “active”.
In the case of `C[C@@H]1CCCCO[C@H](CN(C)CC2CCCCC2)[C@H](C)CN([C@@H](C)CO)C(=O)c2cc(NC(=O)C3CCCCC3)ccc2O1`, the cytotoxicity call is reported as “inactive”.
For `C[C@@H]1CN([C@@H](C)CO)C(=O)Cc2cc(NC(=O)CCN3CCOCC3)ccc2O[C@H]1CN(C)Cc1ccncc1`, the cytotoxicity call was “inactive”.
`C[C@@H]1CN([C@H](C)CO)C(=O)Cc2cc(NS(=O)(=O)c3cccs3)ccc2O[C@H]1CN(C)Cc1ccc(Oc2ccccc2)cc1` was tested, and the cytotoxicity call was “active”.
For `COCC(=O)N1C[C@H](C)[C@@H](OC)CN(C)C(=O)c2ccc(NC(=O)c3ccc(F)cc3)cc2OC[C@H]1C`, the cytotoxicity call was “inactive”.
